# Only some compounds are listed: those with a hit (about 10% of all), similar ones and a draw of the others.
# L3MBTL1 inh – L3MBTL1 (human) inhibition | hit rate 0.66% among 230,000 | Potency, µM (top dose mostly 57.1 µM), without a hit: at the top dose activity, negative = inhibition, usual class: inhibitors | Q9Y468 | AlphaScreen L3MBTL1–H3K9me1 peptide binding; note: % is set by controls: 0 for no effect and ±100 for the full control effect; nearly all actives have a fitted effect of over 60% in size
#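 First, the protein-peptide complex forms for 30 min at room temperature (L3MBTL1 50 nM, biotinylated H3K9me1 peptide 75 nM). Next, compounds are pin-transferred and incubated 30 min. Finally, AlphaScreen beads are added and read after 30 min.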
# GLS inhibitor – glutaminase GLS (human) inhibition. GLS enzymatic activity, qHTS titration. Potency, µM (titrated, usually from 45.5 µM), without a hit: top-dose activity change, negative = inhibition, hits mostly inhibitors. hit rate 0.21% among 410,000; note: % is set by controls: 0 for no effect and ±100 for the full control effect
#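 Compounds were pin-transferred onto hKGA, after which L-glutamine (1 mM solution) and a detection mix of glutamate oxidase, HRP and Amplex Red were added. Initial and 30 min RT fluorescence reads were collected.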
# HP1b chromo inh – blocks HP1-beta chromodomain binding to methylated histone tails | hit rate 0.56% among 390,000 | Potency, µM (doses to about 114 µM), inactives show top-dose activity change, negative = inhibition, hits mostly inhibitors | AlphaScreen HP1-beta / biotin-H3K9me3 peptide binding; note: nearly all actives have a fitted effect of over 70% in size
#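 HP1-beta protein (50 nM final) preincubated 30 min at room temperature with biotinylated H3(1-18)K9me3 peptide (50 nM) in PBS pH 7.4, 0.01% Tween-20, then compound added for 30 min. AlphaScreen streptavidin donor/nickel chelate acceptor beads (10 ug/mL final), 30 min dark, luminescence read.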
# BAZ2B inh – blocks human BAZ2B; hit rate 4.4% among 360,000; AID 504333; Potency, µM (top dose mostly 114 µM), inactives show at the highest dose activity change, negative = inhibition, actives largely listed as inhibitors; Q9UIF8; AlphaScreen BAZ2B-H3K14Ac peptide displacement; note: % is set by controls: 0 for no effect and ±100 for the full control effect; nearly all actives have a fitted effect of over 60% in size
#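 AlphaScreen luminescence quantifies BAZ2B engagement of H3K14Ac peptide; the protein and biotinylated peptide are both at 50 nM final, buffer PBS pH 7.4 with 0.01% Tween-20, all steps at room temperature.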
# JMJD2A Tudor inh – JMJD2A Tudor domain (human) inhibition. O75164. AlphaScreen JMJD2A-Tudor / H3K4me3 peptide binding. Potency, µM (doses to about 114 µM), without a hit: at the highest dose activity change, negative = inhibition, actives largely listed as inhibitors. hit rate 4.4% among 390,000; note: % is set by controls: 0 for no effect and ±100 for the full control effect; nearly all actives have a fitted effect of over 50% in size
# G9a inh – inhibitors of human histone lysine methyltransferase G9a; G9a H3K9 monomethylation, AlphaScreen, 2 h; Potency, µM (series often up to 102 µM), for the others: top-dose activity, negative = inhibition, actives largely listed as inhibitors; hit rate 8.8% among 350,000; AID 504332; note: % is set by controls: 0 for no effect and ±100 for the full control effect; nearly all actives have a fitted effect of over 75% in size
#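 AlphaScreen read-out: biotin-H3K9 peptide (500 nM) methylation by 20 nM enzyme with 20 uM SAM, 2 h at room temperature after 15 min compound preincubation; anti-monomethyl H3K9 antibody plus donor/acceptor beads, 10 min dark.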
# The depositor's hits bear a star; ? = inconclusive; nt = not tested or not shown; ! = not confirmed by another sample; [ ] = dose if it differs, or a comment. Calls come from the whole dose curve; as a rule, active = well fitted curve in the direction sought with a large enough effect; inconclusive = small, poorly fitted or top-dose-only effect, or another doubt; inactive = no such curve, though single readings can be large; an effect the other way counts as inactive or inconclusive. Potency is the fitted concentration of half-maximal effect.
SMILES,L3MBTL1 inh,GLS inhibitor,HP1b chromo inh,BAZ2B inh,JMJD2A Tudor inh,G9a inh
O=C(NC(=S)N1CCCCCC1)c1ccccc1,nt,5%,37%,?,-16%,nt
CCc1cccc(N(C(=O)c2csnn2)C(C(=O)NC(C)(C)C)c2ccncc2)c1 (stereo not given),-10%,14%,-5%,?,56µM*,33%
COC(=O)/C(N=Nc1cccc(C(F)(F)F)c1)=C(\C)O,-8%,16%,14%,-7%,-21%,3%[59 µM]
C/C=C\C=C/C(=O)Nc1cccc(C2=NOC3(C2)C[C@@H](C(N)=O)N(C(=O)/C=C/C=C\C)C3)c1 (stereo not given in full),nt,11µM*,?,79µM*,50µM*,?
CCOc1ccc(/C=C/c2nc(C#N)c(Nc3ccc(OC)cc3)o2)cc1,nt,6%,17%,-22%,-19%,-6%[59 µM]
O=C(Nc1nnc(S(=O)(=O)N2CCN(c3ccc(F)cc3)CC2)s1)c1ccco1,nt,-7%,23%,?,?,45µM*
Cn1c(=O)c2c(ncn2CCO)n(C)c1=O,nt,0%,34%,-16%,-6%,-8%[59 µM]
CCN(CC)c1ccc2cc(-c3nc4ccccc4[nH]3)c(=O)oc2c1,6%,?,163%,19%,5%,-4%[59 µM]
CCOC(=O)C1CSc2[nH]c(=O)sc2C1c1ccccc1 (stereo not given),nt,46%,34%,0%,-15%,45µM*
CCCn1ccc2c(OCC(=O)Nc3ccc(F)cc3F)cccc2c1=O,nt,-4%,21%,-2%,-4%,-3%[59 µM]
O=C(NC1(O)C(=O)c2ccccc2C1=O)c1ccc(C(F)(F)F)cc1,nt,-13%,23%,-17%,5%,nt
CC1=NN(c2cccc(F)c2)C(=O)/C1=C/c1ccc(N(C)C)cc1,-1%,3%,-2%,-26%,-17%,-16%
CC(=O)c1ccc(NC(=O)CCS(=O)(=O)c2ccc3c(c2)n(C)c(=O)c(=O)n3C)cc1,-12%,-17%,-18%,79µM*,79µM*,?
C#CCOCCOCCOCCNc1nc(N2CCN(C(=O)CCCCCCCCCCNC(=O)[C@H](CCCCN)n3cc(CCO)nn3)CC2)nc(N2CCN(C(=O)CCCCCCCCCCNC(=O)[C@H](CCCCN)n3cc(CCO)nn3)CC2)n1,-10%,?,?,5%,89µM*,46%[2.33 µM]
CC1CCc2c(sc(NC(=O)COc3ccccc3C(C)(C)C)c2C#N)C1 (stereo not given),nt,-14%,-5%,1%,-19%,10µM*
CN1CCN(C(=O)/C(=C/c2ccc(F)cc2)c2ccsc2)CC1,-2%,-5%,61%,-24%,1%,45µM*
Cc1cc(Cl)c(OCCOCCN2CCCC(C)C2)c(Br)c1 (stereo not given),-1%,-14%,6%,56µM*,?,16µM*
COc1ccc(N/N=C(C)/C(=N/O)C(=O)Nc2ccccc2)cc1,-3%,26%,?,-38%,?,22µM*
CCCN(CCC)CCCNC(=O)Cn1ncn2c(cc3sc(CC)cc32)c1=O,nt,1%,13%,-2%,1%,-20%[59 µM]
Oc1cc(O)cc(/C=C/c2ccc(O)c(O)c2)c1,?,?,16µM*,?,45µM*,0.67µM*
COc1cccc(-c2cc(NCc3cccc(C)c3)ncn2)c1,nt,nt,nt,nt,nt,-9%[0.501 µM]
Cc1cc(-c2c(C)[nH]n(-c3ccc(Cl)cc3)c2=O)n[nH]1,-28%,3%,8%,28µM*,?,1%
CCOC(=O)C1CCCCN1S(=O)(=O)c1csc(C(N)=O)c1 (stereo not given),nt,-8%,52%,?,-4%,-30%[59 µM]
O=C(CCC1COc2ccccc2O1)Nc1ncccc1O (stereo not given),-5%,29%,8%,?,50µM*,-5%[59 µM]
COc1ccc(C2C(C#N)=C(N)Oc3c2c(-c2ccccc2)nn3-c2ccccc2)c(OC)c1OC (stereo not given),-16%,17%,?,25µM*,?,50µM*
SMILES,L3MBTL1 inh,GLS inhibitor,HP1b chromo inh,BAZ2B inh,JMJD2A Tudor inh,G9a inh
Cc1c(C)c2c(cc(C)c3c(-c4ccccc4)coc32)oc1=O,nt,1%,5%,-4%,-11%,-27%[59 µM]
N#C/C(=N\Nc1cccc(Cl)c1)C(=O)c1ccccc1,-8%,17%,?,45µM*,?,25µM*
Cn1nnnc1Sc1ncnc2scc(-c3ccc4c(=O)ccoc4c3)c12,nt,nt,nt,nt,-14%,nt
O=C1CC[C@H](C(=O)N[C@@H]2C[C@H]2c2ccccc2)N1,nt,19%,nt,nt,nt,0%[12.7 µM]
Cc1ccc2c(c1)/C(=C/c1ccccc1)C(=O)N2,nt,-10%,-8%,?,?,13%
O=C(CSc1nc(=O)[nH]c2c1CCC2)NCc1ccc(Cl)cc1,nt,7%,27%,5%,6%,10%[59 µM]
CC1CCN(C2CC(=O)N(c3ccccc3)C2=O)CC1 (stereo not given),0%,0%,62%,-21%,-1%,28µM*
Cc1cccc(CN2CCCC(C(=O)c3ccc4c5c(cccc35)CC4)C2)n1 (stereo not given),?,5%,10%,?,?,?
CCN(CC)c1ccc(N=Nc2nn(C)c(C)c2[N+](=O)[O-])cc1,?,2%,14µM*,10µM*,?,?
Cc1occc1-c1n[nH]c(=S)n1C,15%,-11%,?,-13%,-7%[11.4 µM],35µM*
CCCNC(=O)Cn1nc(-c2ccc(C)c(C)c2)c2cnc3ccc(F)cc3c21,nt,-11%,-15%,-12%,-30%,-3%[59 µM]
CCCCOc1cccc(C(=O)Nc2cc(NC(=O)c3ccco3)ccc2OC)c1,nt,-1%,15%,-28%,-27%,-29%[59 µM]
CCOC(=O)c1noc2ncnc(N3CCN(c4ccccc4OC)CC3)c12,nt,2%,-12%,-16%,-21%,0%[59 µM]
CCN1C(=NCCCCO)N[C@@H](c2cccc(C(F)(F)F)c2)C(C(=O)OC)=C1C,14%,2%,47%,?,?,21%[12.7 µM]
CCN(CCCNC(=O)c1cc2cc3cc(C)ccc3nc2s1)c1cccc(C)c1,nt,-2%,-4%[57 µM],-30%,?,-44%[59 µM]
ClCc1csc(N/N=C/c2cccs2)n1,-17%,nt,nt,-35%,nt,?
CCOC(=O)c1ccc(N2CCN(c3cc(C)ccc3C)CC2)c(NC(=O)Nc2ccc(Cl)cc2)c1,nt,2%,12%,-11%,-17%,5%[59 µM]
CCOC(=O)c1noc2ncnc(Nc3ccc(F)cc3F)c12,nt,5%,-2%,-10%,-12%,13%[59 µM]
COc1ccc(C)cc1Nc1n[n+](C)c(-c2ccc(O)cc2O)s1,-4%,10%,47%,-28%,-17%,18µM*
O=C(Nc1ccc2oc(-c3cccnc3)nc2c1)c1ccc(-c2ccccc2OC(F)(F)F)o1,nt,1%,47%,1%,-11%,-3%[59 µM]
O=C(NCCCn1ccnc1)C(=O)NCC1OCCN1S(=O)(=O)c1ccc(F)cc1 (stereo not given),?,0%,28%,6.3µM*,56µM*,19%
